USP30 block: human USP30 deubiquitinase inhibition. purified USP30, Ub-rhodamine cleavage fluorescence. Q70CQ3. 47,000 tested, 5.3% active. AID 1645860. inhibition, % at 25 µM
USP28 inh: inhibitors of human USP28 deubiquitinase; Q96RU2; 47,000 tested, 3% active; purified USP28, Ub-rhodamine cleavage fluorescence, 30 min; inhibition, % at 25 µM
USP17 block: human USP17-like deubiquitinase inhibition | 47,000 tested, 6.5% active | purified USP17, Ub-rhodamine cleavage fluorescence, 3 h | A8MUK1 | inhibition, % at 50 µM | AID 1645855
OTUD3 block: human OTUD3 deubiquitinase inhibition; purified OTUD3, Ub-rhodamine fluorescence, 2 h; Q5T2D3; 47,000 tested, 0.7% active; inhibition, % at 25 µM
Numbers stand for hits; – = inactive; · = not tested or not shown. This is a sample that favours compounds with a hit; in the whole collection about 11% have one here. No stated cut-off is given here; in the data, active means inhibition above about 30%; inactive means the rest.

SMILES	USP30 block	USP28 inh	USP17 block	OTUD3 block
CCc1csc(-c2cn(CC(=O)Nc3cccc(C)c3C)cn2)n1	58	–	51	–
O=S(=O)(Cc1noc(-c2ccccc2)n1)c1ccc(F)cc1	·	·	–	–
Cc1ccc(NC(=O)COc2ccccc2-c2noc(-c3cccc(F)c3)n2)cc1	–	–	–	–
COc1ccccc1-c1c(C#N)c(NC(C)=O)nc2c1CCCCC2	·	·	–	–
Cc1c(CC(=O)Nc2nn[nH]n2)c(=O)oc2cc3c(cc12)CCC1(CCCCC1)O3	58	–	–	–
CCc1cc2c(cc(C(=O)OC)n2CC(=O)Nc2ccc(C)cc2Cl)s1	–	–	53.4	–
Cc1nc2c(-c3ccccc3)c(C)nn2c(C)c1CC(=O)Nc1ccc(F)cc1	–	–	–	–
O=C(CN1C(=O)COc2ccccc2C1=O)c1ccccc1	·	·	–	–
Cn1c(SCc2ccc(C(C)(C)C)cc2)nc(-c2ccccc2)c1-c1ccccc1	34	–	–	–
COc1ccc(Br)c(-c2nc(CS(=O)(=O)c3ccc(F)cc3)no2)c1	38	–	–	–
CCn1c(CN2CCc3ccccc3C2)nc2cc(S(=O)(=O)N(C)C)ccc21	–	–	34	–
CC(=O)C1=C(O)[C@@]2(O)C(=O)c3c(c(C)c4ccc(C)c(O)c4c3O)C[C@H]2[C@@H](N)C1=O	–	66	49	51
COc1ccc(CNC(=O)[C@H](C)N2C(=O)N3CCc4c([nH]c5ccc(OC)cc45)[C@@]3(C)C2=O)cc1	–	32.7	50.2	–
Cc1cc(C)cc(C(=O)OCC(=O)Nc2sccc2C(N)=O)c1	–	–	–	–
COc1ccccc1OCC(O)CNc1c(C)c(C)nc2cc(-c3nccn3C)nn12 (centres undefined)	–	–	–	–
COc1ccc2c(c1)c1ncn(Cc3ccc4c(c3)OCO4)c(=O)c1n2C	48.4	–	35.5	–
CCOC(=O)C1CCN(C(=O)Cn2c(=O)cc(C)c3c(-c4ccccc4)nn(-c4ccccc4)c32)CC1	34	–	–	–
CCn1nnc(NCc2c(OCc3ccc(C)cc3)ccc3ccccc23)n1	–	–	–	–
Cc1cc(C)c2c(n1)sc1c(=O)n(CC(=O)Nc3cccc(Cl)c3)cnc12	–	–	41.0	–
CC(=O)Nc1ccc(-n2cnc(C(=O)NCc3ccc(F)cc3)c2)nc1	–	–	–	–
CC(=O)N1CCc2cc(S(=O)(=O)N3CCN(C)CC3)ccc21	–	–	–	–
CCCc1ccc(S(=O)(=O)Nc2ccccc2F)cc1	31.7	–	–	–
CCc1cc(C2CCCN2S(=O)(=O)c2ccc3c(c2)OCCN3C(C)=O)on1 (centres undefined)	–	39	–	–
O=c1c2ccccc2c(-c2nc(-c3cccnc3)no2)cn1-c1ccc(Cl)cc1	38	–	–	–
COc1ccc(S(=O)(=O)N2CCC3(CC2)OC(=O)Nc2ccccc23)cc1	–	–	63.6	–
SMILES	USP30 block	USP28 inh	USP17 block	OTUD3 block
COc1ccc(OC)c(C2CC(=O)Nc3n[nH]c(-c4ccccc4)c32)c1 (centres undefined)	36	–	72	–
COc1ccc(-n2c(=O)c3ccccc3n(CC(=O)NCC3CCCO3)c2=O)cc1OC (centres undefined)	–	–	–	–
Cc1noc(C)c1C1CCCN1S(=O)(=O)c1ccc(F)cc1 (centres undefined)	–	–	–	–
COc1cccc(CC(=O)Nc2cnc(-c3ccc(Cl)cc3)nc2)c1	–	–	37	–
Clc1ccccc1-c1cnc2sc(NCCc3ccccn3)nn12	33	–	–	–
O=C(Cn1nc(-c2ccc3c(c2)OCCO3)ccc1=O)Nc1ccc(Oc2ccccc2)cc1	–	–	31	–
Cc1cc(-c2ncc(C)[nH]2)nc(C2CCCN2C(=O)C(C)(C)C)n1 (centres undefined)	–	–	–	–
COc1ccc(-c2nc(NC(=O)Cc3ccccc3OC)sc2C)cc1	–	–	–	–
Cc1cccc(-n2c(Cc3cc(=O)[nH]c(=O)[nH]3)nnc2SCC(=O)NCc2ccccc2Cl)c1	31	–	–	–
c1ccc(-n2cc(-c3noc(-c4cccnc4)n3)nn2)cc1	–	–	–	–
CC(C)N1CC2CN(Cc3ccc(Cl)cc3)CCN2Cc2ccccc21 (centres undefined)	–	–	–	–
O=C(Nc1cccc(C(F)(F)F)c1)c1cc2c(s1)-c1ccccc1OC2	70	–	·	–
CC1CCN(C(=O)c2cn(-c3cc(N4CCC(C)CC4)ncn3)cn2)CC1	–	71	–	–
O=c1c2c(ccn1Cc1ccccc1F)ccn2Cc1cccnc1	·	·	–	–
Cc1ccc(C(=O)N2CCc3cc(-c4nc(NC(=O)CN(C)C5CCCCC5)sc4C)ccc32)cc1	–	–	–	–
COc1ccc(NC(=O)Cc2sc(Nc3cccc(OC)c3)nc2O)cc1	–	–	–	–
Cc1ccc(Oc2ccccc2NC(=O)CSc2nc(N)nc(N)n2)cc1	–	–	42.9	–
COCCN1CCC2(CC1)CN(Cc1ccccn1)C(=O)CO2	–	–	–	–
Cc1ccc(C2c3c(-c4ccccc4O)n[nH]c3C(=O)N2Cc2ccco2)cc1 (centres undefined)	46	65	44	–
COc1ccc(C(=O)NC2(Cc3ccccc3)N=C3C(C)=CC=CN3C2=O)cc1 (centres undefined)	–	–	–	–
COc1ccc(CCNC(=O)CSc2nc3c(cnn3-c3ccc(C)cc3)c(=O)[nH]2)cc1OC	–	–	–	–
CCn1c(=O)n(CC(=O)N2CCCCCC2)c(=O)c2cnc(-c3ccccc3)nc21	–	–	–	–
Cn1c2ccc(F)cc2c2ncn(Cc3cccnc3)c(=O)c21	31	–	–	–
COc1ccc(C)cc1NC(=O)COc1ccc2c(c1)OCO2	–	–	52	–
Cc1ccc(CNC(=O)c2ccc(N3C(=O)[C@@H]4Cc5ccccc5CN4C3=O)cc2)cc1	49	–	62	–
SMILES	USP30 block	USP28 inh	USP17 block	OTUD3 block
COc1ccccc1/C=C(\C(=O)N1CCN(Cc2ccccc2)CC1)c1ccccc1	40	–	–	–
CCOc1ccc(NC(=O)Nc2cccc(C(C)=O)c2)cc1	–	–	–	–
Cc1ccc(NC(=O)N(C)Cc2nc3cc(C(=O)N(C)C)ccc3n2C)cc1F	–	–	–	–
O=C(c1ccc2c(c1)OCO2)N1CCC2(C1)Nc1cccnc1NC2=NCc1ccccc1 (centres undefined)	–	–	–	–
Cn1nccc1C(=O)N1CCCCC1c1ncc(Cc2ccc(Cl)cc2)o1 (centres undefined)	–	–	–	35.2
COc1cccc(NC(=O)CC2Sc3ccccc3NC2=O)c1 (centres undefined)	39	–	32	–

Assay outcomes (PubChem)
